Results published in the supplement of paper PMC10849652.
About 7,900 targets were measured; listed, in parts, are those with a hit and a random draw of the rest. About 0.6% of all pairs of compound and target were hits. Unmarked numbers belong to inactive results.

Experiments:
Assay in all cases: log2 fold change, soluble protein after heating vs DMSO (PISA); higher = thermal stabilisation; K562 cells, 10 uM, 30 min; active = over 0.2 and 3.5 SD of the protein, either way, in both replicates (recomputed)
[1] = compound: C#Cc1cccc(Nc2ncnc3cc(OCCOC)c(OCCOC)cc23)c1 [erlotinib]
Method in brief: (§1)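 Thermal stability values are relative to control samples and come from duplicates. They are expressed as log2 fold changes. For measurement, K562 cells (2×10^6 cells/mL) received 10 μM compound for 30 min, and aliquots were heated for 3 min over 48°C-58°C, pooled, and extracted at 4°C in PBS with 0.5% NP-40. Soluble protein, the supernatant after 21,000xg for 90 min, was quantified by TMTpro 16plex LC-MS/MS with equalised channel sums.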

[2] = compound: C/C(=N\NC(=O)C1=CC(=CC=C1)S(=O)(=O)N2CCOCC2)/C3=C(C=CC(=C3)Cl)O
Method in brief: as §1

[3] = compound: C1=CC(=C(C=C1Cl)C2=NC3=NC=CN=C3C(=N2)NC4=CC=NC=C4)F
Method in brief: as §1

[4] = compound: C1=CC(=CC=C1C2=NC3=C(N2)C=C(C=C3)C(=O)N)OC4=CC=C(C=C4)Cl
Method in brief: as §1

[5] = compound: C1=CC2=C(C=CC(=C2)/C=C\3/C(=O)NC(=NCC4=CC=CS4)S3)N=C1
Method in brief: as §1

[6] = compound: C1=CC2=NC=CN=C2C=C1/C=C/3\C(=O)NC(=O)S3
Method in brief: as §1

[7] = compound: C1=CC=C(C=C1)C2=NC(=C(N2)C3=CC=NC=C3)C4=CC(=C(C=C4)Cl)O
Method in brief: as §1

[8] = compound: C1=CC=C2C(=C1)C3=NNC4=CC=CC(=C43)C2=O
Method in brief: as §1

[9] = compound: C1CCN(C1)C(=O)NC2=CC=CC(=C2)NC3=NC=C(C(=N3)NCCC4=CN=CN4)Br
Method in brief: as §1

[10] = compound: C1CN(CCC1(CC2=CC=C(C=C2)Cl)N)C3=NC=NC4=C3C=CN4
Method in brief: as §1

[11] = compound: C1COCCN1CCN2C3=CC=CC=C3N=C2NC(=O)C4=CC(=CC=C4)[N+](=O)[O-] [IRAK-1-4 Inhibitor I]
Method in brief: as §1

[12] = compound: C=CC(=O)N1CCC[C@@H](n2nc(-c3ccc(Oc4ccccc4)cc3)c3c(N)ncnc32)C1 [ibrutinib]
Method in brief: as §1

[13] = compound: CC(=O)c1cnc2ccc(-c3cc(Cl)c(O)c(Cl)c3)nc2c1N[C@H]1CC[C@H](CN(C)C)CC1
Method in brief: as §1

[14] = compound: CC(C)(C)Cn1c(N)nc2ccc(-c3[nH]c(C(C)(C)C)nc3-c3ccc(F)cc3)nc21 [ralimetinib]
Method in brief: as §1

[15] = compound: CC(C)(O)CC(=O)NCCn1ccc2ncnc(Nc3ccc(Oc4cccc(C(F)(F)F)c4)c(Cl)c3)c21
Method in brief: as §1

[16] = compound: CC(C)C1=C2N=C(C=C(N2N=C1)NCC3=CC=CC=C3)NCCCCCCN
Method in brief: as §1

[17] = compound: CC(C)C[C@@H](C=O)NC(=O)[C@H](CC(C)C)NC(=O)[C@H](CC(C)C)NC(=O)OCc1ccccc1
Method in brief: as §1

[18] = compound: CC(C)N(C[C@H]1O[C@@H](n2cnc3c(N)ncnc32)[C@H](O)[C@@H]1O)[C@H]1C[C@@H](CCc2nc3cc(C(C)(C)C)ccc3[nH]2)C1 [pinometostat]
Method in brief: as §1

[19] = compound: CC1=C(C(CC(=O)N1)C2=CC=C(C=C2)C(F)(F)F)C(=O)NC3=C(C=C4C(=C3)C=NN4)F
Method in brief: as §1

[20] = compound: CC1=C(C2=C(C=C1)C(=O)C3=CC=CC=C3N2CCCN)C
Method in brief: as §1

Sequence of UniProt O60493 (O60493 whole entry, looked up): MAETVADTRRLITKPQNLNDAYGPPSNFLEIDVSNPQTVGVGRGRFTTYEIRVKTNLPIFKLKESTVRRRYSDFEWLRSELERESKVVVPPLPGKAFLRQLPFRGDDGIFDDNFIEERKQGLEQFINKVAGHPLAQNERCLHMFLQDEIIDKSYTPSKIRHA
Sequence of UniProt Q15526 (Q15526 whole entry, looked up): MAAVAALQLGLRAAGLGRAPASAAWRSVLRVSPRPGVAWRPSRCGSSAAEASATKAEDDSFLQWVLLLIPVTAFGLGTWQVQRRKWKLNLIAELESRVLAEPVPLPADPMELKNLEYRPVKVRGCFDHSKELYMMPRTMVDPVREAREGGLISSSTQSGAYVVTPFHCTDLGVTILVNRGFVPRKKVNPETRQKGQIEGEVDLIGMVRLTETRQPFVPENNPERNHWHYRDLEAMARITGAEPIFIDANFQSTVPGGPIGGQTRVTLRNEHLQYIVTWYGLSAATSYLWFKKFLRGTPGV
Sequence of UniProt Q9UBP0 (Q9UBP0 whole entry, looked up): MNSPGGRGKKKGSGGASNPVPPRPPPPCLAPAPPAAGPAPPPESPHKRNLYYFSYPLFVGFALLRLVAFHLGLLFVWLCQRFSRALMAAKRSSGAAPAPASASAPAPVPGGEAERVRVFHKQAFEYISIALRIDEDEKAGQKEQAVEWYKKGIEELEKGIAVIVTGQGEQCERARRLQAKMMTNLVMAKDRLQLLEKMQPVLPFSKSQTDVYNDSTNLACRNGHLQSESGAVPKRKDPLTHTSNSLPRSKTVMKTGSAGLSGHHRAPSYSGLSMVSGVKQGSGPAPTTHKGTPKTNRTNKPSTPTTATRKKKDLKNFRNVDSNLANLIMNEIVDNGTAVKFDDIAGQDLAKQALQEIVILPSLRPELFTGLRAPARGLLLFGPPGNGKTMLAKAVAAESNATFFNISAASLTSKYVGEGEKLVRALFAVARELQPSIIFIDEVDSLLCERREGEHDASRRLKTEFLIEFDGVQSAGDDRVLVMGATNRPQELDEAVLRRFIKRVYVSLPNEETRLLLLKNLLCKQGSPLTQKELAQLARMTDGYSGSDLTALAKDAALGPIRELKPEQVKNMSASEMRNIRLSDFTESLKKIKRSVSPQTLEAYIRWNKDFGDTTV
Sequence of UniProt Q8TCT7 (Q8TCT7 whole entry, looked up): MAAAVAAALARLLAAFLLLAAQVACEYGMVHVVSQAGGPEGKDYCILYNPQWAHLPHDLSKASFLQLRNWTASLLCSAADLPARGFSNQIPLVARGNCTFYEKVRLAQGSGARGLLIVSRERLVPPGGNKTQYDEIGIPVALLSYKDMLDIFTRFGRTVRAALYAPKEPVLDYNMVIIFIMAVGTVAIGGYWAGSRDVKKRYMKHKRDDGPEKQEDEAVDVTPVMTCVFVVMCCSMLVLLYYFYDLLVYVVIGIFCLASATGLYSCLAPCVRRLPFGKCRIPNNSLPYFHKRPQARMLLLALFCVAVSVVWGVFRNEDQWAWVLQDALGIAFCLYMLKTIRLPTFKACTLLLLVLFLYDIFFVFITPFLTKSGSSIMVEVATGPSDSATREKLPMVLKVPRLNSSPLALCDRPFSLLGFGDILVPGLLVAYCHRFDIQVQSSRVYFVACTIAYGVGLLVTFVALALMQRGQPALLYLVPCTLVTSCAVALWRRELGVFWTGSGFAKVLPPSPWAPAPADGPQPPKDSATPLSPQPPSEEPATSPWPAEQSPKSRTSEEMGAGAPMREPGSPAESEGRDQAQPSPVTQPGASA
Sequence of UniProt Q16629 (Q16629 whole entry, looked up): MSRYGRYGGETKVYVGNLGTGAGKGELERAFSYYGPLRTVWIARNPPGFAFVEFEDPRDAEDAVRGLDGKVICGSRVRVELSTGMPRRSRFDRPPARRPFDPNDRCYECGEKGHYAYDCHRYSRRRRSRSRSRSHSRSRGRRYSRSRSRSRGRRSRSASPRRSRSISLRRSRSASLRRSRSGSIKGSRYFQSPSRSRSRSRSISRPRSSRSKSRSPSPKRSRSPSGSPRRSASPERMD
Sequence of UniProt Q14849 (Q14849 whole entry, looked up): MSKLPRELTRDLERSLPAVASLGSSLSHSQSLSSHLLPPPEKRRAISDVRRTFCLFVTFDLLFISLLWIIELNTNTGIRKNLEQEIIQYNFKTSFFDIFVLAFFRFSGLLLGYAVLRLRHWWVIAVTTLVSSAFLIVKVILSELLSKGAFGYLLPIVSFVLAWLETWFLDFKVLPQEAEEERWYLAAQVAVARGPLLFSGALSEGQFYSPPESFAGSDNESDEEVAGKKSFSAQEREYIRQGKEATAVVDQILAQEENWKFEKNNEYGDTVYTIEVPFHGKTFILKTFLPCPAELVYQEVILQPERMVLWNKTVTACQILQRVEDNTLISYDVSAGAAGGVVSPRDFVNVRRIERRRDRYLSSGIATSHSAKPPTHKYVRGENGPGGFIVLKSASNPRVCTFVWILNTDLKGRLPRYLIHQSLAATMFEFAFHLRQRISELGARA
Sequence of UniProt Q9H2G2 (Q9H2G2 whole entry, looked up): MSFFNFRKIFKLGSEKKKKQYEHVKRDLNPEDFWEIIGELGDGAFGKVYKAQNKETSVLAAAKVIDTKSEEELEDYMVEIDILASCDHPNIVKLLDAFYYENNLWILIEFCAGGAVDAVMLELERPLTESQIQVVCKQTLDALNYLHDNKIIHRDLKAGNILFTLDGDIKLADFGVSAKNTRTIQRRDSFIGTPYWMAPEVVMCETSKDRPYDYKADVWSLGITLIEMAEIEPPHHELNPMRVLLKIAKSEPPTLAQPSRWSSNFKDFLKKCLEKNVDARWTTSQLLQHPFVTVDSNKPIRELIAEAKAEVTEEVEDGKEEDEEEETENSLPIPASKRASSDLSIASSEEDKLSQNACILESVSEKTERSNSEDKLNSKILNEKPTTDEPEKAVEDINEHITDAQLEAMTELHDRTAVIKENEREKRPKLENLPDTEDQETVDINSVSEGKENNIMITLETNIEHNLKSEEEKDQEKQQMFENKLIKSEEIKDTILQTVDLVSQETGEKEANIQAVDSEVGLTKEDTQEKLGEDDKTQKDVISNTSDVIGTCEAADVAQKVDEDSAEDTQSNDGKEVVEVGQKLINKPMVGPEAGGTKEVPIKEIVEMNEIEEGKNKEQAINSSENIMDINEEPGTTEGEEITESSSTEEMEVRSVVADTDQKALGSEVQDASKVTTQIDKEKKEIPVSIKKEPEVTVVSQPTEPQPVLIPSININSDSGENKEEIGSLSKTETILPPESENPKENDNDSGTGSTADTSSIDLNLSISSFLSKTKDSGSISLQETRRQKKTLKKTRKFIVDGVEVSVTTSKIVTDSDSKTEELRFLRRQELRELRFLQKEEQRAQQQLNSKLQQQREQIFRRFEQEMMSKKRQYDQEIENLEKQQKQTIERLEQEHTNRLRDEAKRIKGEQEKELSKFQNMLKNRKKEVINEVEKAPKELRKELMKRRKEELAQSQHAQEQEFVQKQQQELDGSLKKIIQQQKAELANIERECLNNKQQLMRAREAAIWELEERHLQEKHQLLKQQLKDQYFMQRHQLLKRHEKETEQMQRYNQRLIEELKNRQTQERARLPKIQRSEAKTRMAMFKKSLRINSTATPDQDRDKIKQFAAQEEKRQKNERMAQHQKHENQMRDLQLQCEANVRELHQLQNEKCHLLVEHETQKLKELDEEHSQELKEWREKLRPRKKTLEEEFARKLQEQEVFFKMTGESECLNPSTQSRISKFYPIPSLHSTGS
Sequence of UniProt Q9Y6I9 (Q9Y6I9 whole entry, looked up): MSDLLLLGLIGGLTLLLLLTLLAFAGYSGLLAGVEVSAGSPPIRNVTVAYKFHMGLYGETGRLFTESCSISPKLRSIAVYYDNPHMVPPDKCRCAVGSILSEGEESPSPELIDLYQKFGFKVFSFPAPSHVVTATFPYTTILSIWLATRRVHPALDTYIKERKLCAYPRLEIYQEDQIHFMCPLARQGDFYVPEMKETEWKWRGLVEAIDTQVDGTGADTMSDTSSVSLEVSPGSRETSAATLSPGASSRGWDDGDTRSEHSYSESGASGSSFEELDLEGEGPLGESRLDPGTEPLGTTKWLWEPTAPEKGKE
Sequence of UniProt Q9ULP9 (Q9ULP9 whole entry, looked up): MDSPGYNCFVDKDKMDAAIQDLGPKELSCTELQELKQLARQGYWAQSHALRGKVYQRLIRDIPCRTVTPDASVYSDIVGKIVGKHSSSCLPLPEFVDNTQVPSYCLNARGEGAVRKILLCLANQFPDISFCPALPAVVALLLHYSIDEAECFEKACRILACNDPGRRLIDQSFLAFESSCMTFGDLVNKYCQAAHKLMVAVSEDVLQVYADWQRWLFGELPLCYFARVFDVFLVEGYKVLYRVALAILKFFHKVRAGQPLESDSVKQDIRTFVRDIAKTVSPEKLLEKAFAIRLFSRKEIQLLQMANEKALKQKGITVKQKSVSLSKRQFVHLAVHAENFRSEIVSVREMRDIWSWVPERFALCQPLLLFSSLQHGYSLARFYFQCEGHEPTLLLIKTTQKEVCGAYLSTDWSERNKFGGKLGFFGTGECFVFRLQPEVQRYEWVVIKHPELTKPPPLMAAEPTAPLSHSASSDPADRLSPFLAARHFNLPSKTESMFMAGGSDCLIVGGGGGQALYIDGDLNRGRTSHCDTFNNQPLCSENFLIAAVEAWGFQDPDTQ
Sequence of UniProt P53597 (P53597 whole entry, looked up): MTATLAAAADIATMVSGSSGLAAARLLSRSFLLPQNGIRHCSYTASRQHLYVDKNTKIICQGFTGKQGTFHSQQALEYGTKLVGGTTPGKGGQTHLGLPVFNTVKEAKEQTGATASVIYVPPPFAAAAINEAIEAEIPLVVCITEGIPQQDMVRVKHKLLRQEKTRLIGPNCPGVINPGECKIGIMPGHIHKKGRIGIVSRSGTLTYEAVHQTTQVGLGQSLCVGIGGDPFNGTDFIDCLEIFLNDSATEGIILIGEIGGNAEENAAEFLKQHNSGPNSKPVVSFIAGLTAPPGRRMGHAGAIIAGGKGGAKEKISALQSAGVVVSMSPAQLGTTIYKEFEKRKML

Row | Target | log2 fold change [1] | log2 fold change [2] | log2 fold change [3] | log2 fold change [4] | log2 fold change [5] | log2 fold change [6] | log2 fold change [7] | log2 fold change [8] | log2 fold change [9] | log2 fold change [10] | log2 fold change [11] | log2 fold change [12] | log2 fold change [13] | log2 fold change [14] | log2 fold change [15] | log2 fold change [16] | log2 fold change [17] | log2 fold change [18] | log2 fold change [19] | log2 fold change [20]
1 | SMCHD1 (UniProt A6NHR9) | 0.006 | 0.171 | -0.272 | 0.043 | 0.325 | 0.046 | -0.007 | -0.422 | -0.153 | -0.564 (active) | -0.268 | -0.007 | -0.344 | 0.108 | 0.068 | -0.067 | 0.038 | 0.092 | -0.08 | 0.406
2 | SPPL2B (UniProt Q8TCT7) | 0.021 | -0.112 | -0.039 | 0.044 | 0.081 | 0.048 | 0.003 | -0.072 | -0.041 | 0.038 | -0.004 | 0.013 | -0.039 | 0.041 | 0.179 | -0.086 | 0.101 | -0.032 | 0.049 | 0.02
3 | SURF1 (UniProt Q15526) | 0.021 | -0.036 | 0.051 | -0.026 | -0.045 | 0.055 | 0.056 | 0.017 | -0.141 | 0 | 0.021 | -0.028 | 0.051 | -0.04 | 0.036 | -0.172 | 0.028 | -0.044 | 0.022 | 0.098
4 | TEX264 (UniProt Q9Y6I9) | 0.099 | 0.024 | 0.034 | 0.769 (active) | 0.325 | 0 | 0.203 | 0.349 | 0.033 | 0 | -0.011 | -0.049 | -0.022 | 0 | 0.19 | -0.148 | -0.035 | -0.005 | -0.155 | 0.091
5 | STARD3 (UniProt Q14849) | -0.073 | 0.133 | -0.05 | 0.022 | -0.095 | 0.058 | -0.028 | 0.197 | 0.059 | 0.04 | -0.075 | 0.23 | -0.033 | 0.033 | -0.075 | -0.429 (active) | 0.122 | 0 | 0.222 | -0.044
6 | SLK isoform 2 (UniProt Q9H2G2) | -0.023 | 0.083 | -0.098 | -0.001 | 0.043 | 0.075 | -0.135 | -0.047 | -0.028 | -0.057 | -0.008 | -0.123 | 0.04 | 0.005 | -0.216 | 0.002 | 0.022 | 0.022 | -0.025 | 0.073
7 | SLC27A1 (UniProt Q6PCB7) | -0.003 | -0.053 | 0.055 | -0.008 | 0.061 | 0 | 0.016 | 0.012 | -0.411 (active) | -0.064 | 0.052 | 0.064 | -0.05 | 0.001 | 0.117 | -0.035 | -0.04 | -0.034 | 0.195 | 0.04
8 | SPCS2 (UniProt Q15005) | -0.022 | 0.015 | 0.077 | -0.043 | 0.011 | 0.029 | -0.004 | -0.08 | -0.005 | 0.001 | -0.014 | -0.037 | -0.039 | -0.047 | -0.016 | -0.01 | -0.058 | -0.062 | -0.033 | 0.002
9 | SRSF7 (UniProt Q16629) | 0.083 | -0.043 | -0.292 | 0.063 | -0.154 | -0.032 | -0.135 | -0.037 | 0.084 | -0.063 | -0.112 | 0.128 | -0.288 | 0.098 | 0.24 | 0.032 | 0.084 | 0.128 | 0.053 | -0.266
10 | SLC7A6 (UniProt Q92536) | -0.051 | 0.232 | -0.161 | 0.026 | -0.001 | 0.034 | 0.008 | -0.033 | -0.004 | 0.135 | -0.03 | -0.032 | -0.037 | -0.02 | -0.301 | 0.142 | 0.006 | -0.068 | 0.025 | -0.02
11 | SPAST (UniProt Q9UBP0) | 0.139 | 0.129 | 0.032 | -0.046 | 0.06 | 0.028 | 0.007 | 0.064 | -0.048 | -0.004 | 0.054 | -0.015 | -0.073 | 0.015 | -0.157 | -0.063 | 0.013 | 0.002 | -0.019 | 0.114
12 | TBC1D24 (UniProt Q9ULP9) | 0.038 | 0.068 | 0.059 | 0.037 | 0.072 | 0 | 0.048 | 0.053 | 0.042 | 0.157 | -0.025 | 0.022 | -0.415 (active) | -0.086 | -0.057 | -0.09 | -0.053 | 0.04 | 0.047 | 0.142
13 | TJP2 isoform 7 (UniProt Q9UDY2) | 0.116 | 0.06 | -0.042 | 0.006 | 0.029 | -0.201 | 0.008 | -0.006 | -0.08 | 0.001 | 0.004 | -0.004 | -0.437 (active) | 0.032 | -0.061 | -0.107 | 0.068 | 0.003 | 0.017 | 0.05
14 | SNX3 (UniProt O60493) | 0.129 | 0.074 | -0.056 | -0.052 | 0.078 | -0.058 | 0.123 | -0.136 | 0.026 | -0.068 | -0.049 | 0.011 | -0.028 | -0.059 | -0.104 | -0.187 | 0.084 | 0.073 | -0.022 | 0.053
15 | SUCLG1 (UniProt P53597) | 0.033 | 0.027 | 0.052 | -0.004 | 0.012 | -0.017 | 0.061 | -0.017 | 0.021 | 0.034 | 0.048 | 0.01 | -0.018 | -0.039 | -0.07 | -0.058 | -0.01 | -0.04 | -0.017 | 0.053
16 | SNX1 (UniProt Q13596) | 0.048 | 0.034 | 0.009 | 0.055 | 0.005 | -0.035 | -0.024 | -0.118 | 0.017 | -0.03 | 0.022 | 0.022 | -0.227 | 0.033 | -0.288 | -0.246 | 0.034 | 0.014 | 0.015 | 0.036
